# Assay results: paper PMC5540273 (PLoS ONE, 2017)
# Values joined by “and” are separate entries in the source; they are usually repeats but may differ in a detail not shown here. Identical values can stand only once. Like-named read-outs stand apart in the source and are kept apart here.
# Assays:
# [1] = test system: DMPK; conditions: concentration: 1 μM, replicates: in singlicate, n = 1
# [2] = test system: T1, DRAK1; conditions: concentration: 1 μM, replicates: in singlicate, n = 1
# T1 construct: gene STK17A
# [3] = test system: T2, DRAK2; conditions: n = 1
# T2 construct: gene STK17B
# [4] = test system: DYRK1A; conditions: concentration: 1 μM, replicates: in singlicate, n = 1
# [5] = test system: DYRK1B; conditions: n = 1
# [6] = test system: DYRK2; conditions: concentration: 1 μM, replicates: in singlicate, n = 1
# [7] = test system: EGFR; conditions: concentration: 1 μM, replicates: in singlicate, n = 1
# [8] = test system: EIF2AK1; conditions: concentration: 1 μM, replicates: in singlicate, n = 1
# [9] = test system: EPHA1; conditions: concentration: 1 μM, replicates: in singlicate, n = 1
# [10] = test system: EPHA2; conditions: concentration: 1 μM, replicates: in singlicate; n = 1
# [11] = test system: EPHA3; conditions: concentration: 1 μM, replicates: in singlicate, n = 1
# [12] = test system: EPHA4; conditions: concentration: 1 μM, replicates: in singlicate, n = 1
# [13] = test system: EPHA5; conditions: concentration: 1 μM, replicates: in singlicate, n = 1
# [14] = test system: EPHA6; conditions: n = 1
# [15] = test system: EPHA7; conditions: concentration: 1 μM, replicates: in singlicate, n = 1
# [16] = test system: EPHA8; conditions: concentration: 1 μM, replicates: in singlicate, n = 1
# [17] = test system: EPHB1; conditions: concentration: 1 μM, replicates: in singlicate, n = 1
# [18] = test system: EPHB2; conditions: concentration: 1 μM, replicates: in singlicate, n = 1
# [19] = test system: EPHB3; conditions: concentration: 1 μM, replicates: in singlicate, n = 1
# [20] = test system: EPHB4; conditions: concentration: 1 μM, replicates: in singlicate, n = 1
# [21] = concentration: 1 μM, replicates: in singlicate
# [22] = concentration: 1 μM, replicates: in singlicate, 1 µM
# 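Also: KINOMEscan kinase panel screen.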
compound,measurement,setting,value
C[C@@H](Oc1cc(-n2cnc3ccc(NC(=O)NC(C)(C)C)cc32)sc1C(N)=O)c1ccccc1Cl [GSK346294],%Inh,[1],0%
same,%Inh,[2],0%
same,%Inh,[3]; [21],0%
same,%Inh,[4],0%
same,%Inh,[5]; [21],0%
same,%Inh,[6],15%
same,%Inh,[7],32%
same,%Inh,[8],0%
same,%Inh,[9],4%
same,%Inh,[10],0%
same,%Inh,[11],26%
same,%Inh,[12],3%
same,%Inh,[13],0%
same,%Inh,[14]; [21],5%
same,%Inh,[15],17%
same,%Inh,[16],27%
same,%Inh,[17],14%
same,%Inh,[18],15%
same,%Inh,[19],18%
same,%Inh,[20],7%
c1ccc(-c2cc(-c3c[nH]nc3-c3ccccn3)ccn2)cc1 [GW576604],%Inh,[1],0%
same,%Inh,[2],11%
same,%Inh,[3]; [21],0%
same,%Inh,[4],4%
same,%Inh,[5]; [21],0%
same,%Inh,[6],0%
same,%Inh,[7],17%
same,%Inh,[8],0%
same,%Inh,[9],0%
same,%Inh,[10],0%
same,%Inh,[11],15%
same,%Inh,[12],0%
same,%Inh,[13],0%
same,%Inh,[14]; [21],0%
same,%Inh,[15],0%
same,%Inh,[16],0%
same,%Inh,[17],20%
same,%Inh,[18],0%
same,%Inh,[19],0%
same,%Inh,[20],7%
Cn1ccc2ncnc(Oc3ccc(NC(=O)Nc4ccncc4)c(Cl)c3)c21,%Inh,[1],0%
same,%Inh,[2],0%
same,%Inh,[3]; [21],0%
same,%Inh,[4],0%
same,%Inh,[5]; [21],21%
same,%Inh,[6],0%
same,%Inh,[7],0%
same,%Inh,[8],0%
same,%Inh,[9],0%
same,%Inh,[10],0%
same,%Inh,[11],0%
same,%Inh,[12],14%
same,%Inh,[13],0%
same,%Inh,[14]; [21],16%
same,%Inh,[15],0%
same,%Inh,[16],0%
same,%Inh,[17],0%
same,%Inh,[18],2%
same,%Inh,[19],6%
same,%Inh,[20],1%
O=C(NOCC1CC1)c1ccc(F)c(F)c1Nc1ccc(I)cc1Cl,%Inh,[1],0%
same,%Inh,[2],0%
same,%Inh,[3]; [21],21%
same,%Inh,[4],0%
same,%Inh,[5]; [21],0%
same,%Inh,[6],0%
same,%Inh,[7],0%
same,%Inh,[8],0%
same,%Inh,[9],3%
same,%Inh,[10],0%
same,%Inh,[11],0%
same,%Inh,[12],0%
same,%Inh,[13],1%
same,%Inh,[14]; [21],0%
same,%Inh,[15],0%
same,%Inh,[16],0%
same,%Inh,[17],0%
same,%Inh,[18],0%
same,%Inh,[19],0%
same,%Inh,[20],0%
N#Cc1c(N2CCOCC2)sc(-c2ccn[nH]2)c1-c1ccc(Cl)cc1,%Inh,[1],4%
same,%Inh,[2],0%
same,%Inh,[3]; [21],0%
same,%Inh,[4],0%
same,%Inh,[5]; [21],47%
same,%Inh,[6],0%
same,%Inh,[7],0%
same,%Inh,[8],0%
same,%Inh,[9],1%
same,%Inh,[10],0%
same,%Inh,[11],11%
same,%Inh,[12],0%
same,%Inh,[13],16%
same,%Inh,[14]; [21],27%
same,%Inh,[15],5%
same,%Inh,[16],7%
same,%Inh,[17],14%
same,%Inh,[18],0%
same,%Inh,[19],15%
same,%Inh,[20],12%
NS(=O)(=O)c1cccc(-c2ccc3ncc(N4CCOCC4)nc3c2)c1 [GSK1535721],%Inh,[1],0%
same,%Inh,[2],0%
same,%Inh,[3]; [21],0%
same,%Inh,[4],0%
same,%Inh,[5]; [21],4%
same,%Inh,[6],28%
same,%Inh,[7],12%
same,%Inh,[8],0%
same,%Inh,[9],0%
same,%Inh,[10],7%
same,%Inh,[11],11%
same,%Inh,[12],8%
same,%Inh,[13],0%
same,%Inh,[14]; [21],8%
same,%Inh,[15],3%
same,%Inh,[16],11%
same,%Inh,[17],5%
same,%Inh,[18],6%
same,%Inh,[19],9%
same,%Inh,[20],17%
O=C(Nc1n[nH]c2cc(-c3cccc(F)c3)ccc12)C1CC1 [SB-735464],%Inh,[1],0%
same,%Inh,[2],7%
same,%Inh,[3]; [21],0%
same,%Inh,[4],10%
same,%Inh,[5]; [21],0%
same,%Inh,[6],16%
same,%Inh,[7],0%
same,%Inh,[8],0%
same,%Inh,[9],25%
same,%Inh,[10],0%
same,%Inh,[11],17%
same,%Inh,[12],24%
same,%Inh,[13],0%
same,%Inh,[14]; [21],14%
same,%Inh,[15],14%
same,%Inh,[16],13%
same,%Inh,[17],0%
same,%Inh,[18],0%
same,%Inh,[19],20%
same,%Inh,[20],21%
[2H]C([2H])(c1cccc(C(F)(F)F)c1C)n1ccn2c(=O)nc(N3CCOCC3)cc12 [GSK2336394],%Inh,[1],0%
same,%Inh,[2],0%
same,%Inh,[3]; [21],0%
same,%Inh,[4],16%
same,%Inh,[5]; [21],0%
same,%Inh,[6],1%
same,%Inh,[7],28%
same,%Inh,[8],0%
same,%Inh,[9],12%
same,%Inh,[10],8%
same,%Inh,[11],0%
same,%Inh,[12],1%
same,%Inh,[13],0%
same,%Inh,[14]; [21],0%
same,%Inh,[15],11%
same,%Inh,[16],19%
same,%Inh,[17],20%
same,%Inh,[18],0%
same,%Inh,[19],7%
same,%Inh,[20],8%
COC(=O)Nc1nc2cc(Oc3ccc(NC(=O)Nc4cc(F)ccc4F)cc3)ccc2[nH]1.Cl [GW701424],%Inh,[1],0%
same,%Inh,[2],2%
same,%Inh,[3]; [21],0%
same,%Inh,[4],5%
same,%Inh,[5]; [21],6%
same,%Inh,[6],0%
same,%Inh,[7],35%
same,%Inh,[8],0%
same,%Inh,[9],11%
same,%Inh,[10],63%
same,%Inh,[11],8%
same,%Inh,[12],37%
same,%Inh,[13],1%
same,%Inh,[14]; [21],75%
same,%Inh,[15],16%
same,%Inh,[16],75%
same,%Inh,[17],37%
same,%Inh,[18],68%
same,%Inh,[19],1%
same,%Inh,[20],53%
Cl.Cl.Cl.Fc1ccc(-c2ncn(C3CCNCC3)c2-c2ccnc(Nc3ccccc3)n2)cc1 [SB-238039],%Inh,[1],28%
same,%Inh,[2]; 1 µM,9% and 3%
same,%Inh,[3]; [22],18% and 6%
same,%Inh,[4],0%
same,%Inh,[5]; [22],6% and 7%
same,%Inh,[6]; 1 µM,11% and 0%
same,%Inh,[7]; 1 µM,90.1% and 72%
same,%Inh,[8]; 1 µM,0% and 1%
same,%Inh,[9],0%
same,%Inh,[10],0%
same,%Inh,[11]; 1 µM,34% and 25%
same,%Inh,[12]; 1 µM,8% and 0%
same,%Inh,[13]; 1 µM,7% and 10%
same,%Inh,[14]; [22],18% and 0%
same,%Inh,[15],0%
same,%Inh,[16],10%
same,%Inh,[17]; 1 µM,31% and 0%
same,%Inh,[18]; 1 µM,25% and 0%
same,%Inh,[19],0%
same,%Inh,[20],0%
CC(=O)Nc1ccc(COc2ccc(Nc3ccnc4cc(-c5ccccn5)ccc34)cc2)cc1.Cl [GW440148],%Inh,[1],0%
same,%Inh,[2],1%
same,%Inh,[3]; [21],21%
same,%Inh,[4],4%
same,%Inh,[5]; [21],33%
same,%Inh,[6],11%
same,%Inh,[7],23%
same,%Inh,[8],0%
same,%Inh,[9],11%
same,%Inh,[10],0%
same,%Inh,[11],17%
same,%Inh,[12],3%
same,%Inh,[13],0%
same,%Inh,[14]; [21],8%
same,%Inh,[15],0%
same,%Inh,[16],17%
same,%Inh,[17],0%
same,%Inh,[18],0%
same,%Inh,[19],8%
same,%Inh,[20],10%
O=c1cc(N2CCOCC2)nc2n(Cc3cccc(Cl)c3Cl)c(C3CC3)nn12 [GSK2358994],%Inh,[1],0%
same,%Inh,[2],11%
same,%Inh,[3]; [21],9%
same,%Inh,[4],2%
same,%Inh,[5]; 1 µM,0%
same,%Inh,[6],1%
same,%Inh,[7],0%
same,%Inh,[8],0%
same,%Inh,[9],7%
same,%Inh,[10],0%
same,%Inh,[11],0%
same,%Inh,[12],11%
same,%Inh,[13],6%
same,%Inh,[14]; 1 µM,0%
same,%Inh,[15],0%
same,%Inh,[16],9%
same,%Inh,[17],0%
same,%Inh,[18],0%
same,%Inh,[19],7%
same,%Inh,[20],3%
NCCNS(=O)(=O)c1ccc(-c2ccnc3[nH]ccc23)cc1 [GSK977617],%Inh,[1]; 1 µM,98.6% and 96.7%
same,%Inh,[2]; 1 µM,98.5% and 96.6%
same,%Inh,[3]; [22],77% and 60%
same,%Inh,[4]; 1 µM,89% and 84%
same,%Inh,[5]; [22],85% and 61%
same,%Inh,[6]; 1 µM,86% and 72%
same,%Inh,[7]; 1 µM,22% and 15%
same,%Inh,[8]; 1 µM,11% and 0%
same,%Inh,[9]; 1 µM,54% and 38%
same,%Inh,[10],0%
same,%Inh,[11]; 1 µM,52% and 31%
same,%Inh,[12]; 1 µM,6% and 0%
same,%Inh,[13],0%
same,%Inh,[14]; [22],5% and 0%
same,%Inh,[15]; 1 µM,16% and 15%
same,%Inh,[16]; 1 µM,13% and 16%
same,%Inh,[17]; 1 µM,23% and 15%
same,%Inh,[18],0%
same,%Inh,[19]; 1 µM,11% and 0%
same,%Inh,[20]; 1 µM,11% and 1%
CN1c2ccc(NCc3ccc(F)cc3)cc2-c2c(cnn2C)S1(=O)=O,%Inh,[1],0%
same,%Inh,[2],0%
same,%Inh,[3]; [21],0%
same,%Inh,[4],0%
same,%Inh,[5]; [21],16%
same,%Inh,[6],0%
same,%Inh,[7],0%
same,%Inh,[8],0%
same,%Inh,[9],0%
same,%Inh,[10],12%
same,%Inh,[11],0%
same,%Inh,[12],0%
same,%Inh,[13],0%
same,%Inh,[14]; [21],0%
same,%Inh,[15],0%
same,%Inh,[16],0%
same,%Inh,[17],0%
same,%Inh,[18],0%
same,%Inh,[19],6%
same,%Inh,[20],0%
CSc1ccc(-c2cc3ncnc(SCC(=O)O)c3s2)cc1,%Inh,[1],0%
same,%Inh,[2],37%
same,%Inh,[3]; 1 µM,97.7%
same,%Inh,[4],0%
same,%Inh,[5]; [21],0%
same,%Inh,[6],0%
same,%Inh,[7],27%
same,%Inh,[8],12%
same,%Inh,[9],11%
same,%Inh,[10],0%
same,%Inh,[11],0%
same,%Inh,[12],5%
same,%Inh,[13],13%
same,%Inh,[14]; [21],6%
same,%Inh,[15],0%
same,%Inh,[16],0%
same,%Inh,[17],4%
same,%Inh,[18],0%
same,%Inh,[19],15%
same,%Inh,[20],18%
